Screens from PubChem.
A selection: hits, their analogues and other compounds. The true share with any hit is near 3.7%.
TMEM16A act – TMEM16A chloride channel activators or potentiators, primary screen, cell-based, HTS; 0.3% of 340,000 active; AID 623877, 2012; B-score at 10 µM; HEK293 TMEM16A/YFP-H148Q/I152L, iodide quench fluorescence; active compounds read low; Anoctamin-1 (Mus musculus), Q8BHY3;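 active = fluorescence-ratio B-score plate-corrected deviation score at least 3 library SD below zero, with starting fluorescence score within 5 deviations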;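 also: channel opened by trigger with iodide after compound preincubation; score built on the fluorescence ratio of max minus min over baseline; more negative score means more quench and so TMEM16A activation or potentiation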
CHT PAM – CHT positive allosteric modulators, primary screen, cell-based, membrane potential dye, choline EC20. B-score at 10 µM. CHT-expressing cells; active compounds read high; LV-AA mutant CHT in HEK293 cells. High affinity choline transporter 1 (Homo sapiens), Q9GZV3. 0.49% of 310,000 active;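 active = initial fluorescence not abnormally high and integrated response B-score, plate-corrected, over 3 SD above library mean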
ANO1 block – TMEM16A chloride channel inhibitors, primary screen, cell-based, HTS; HEK293 TMEM16A/YFP iodide influx fluorescence, ionomycin; 1.2% of 310,000 active; normalized B-score (activity score, 25-100; higher = stronger inhibition) at 10 µM;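 active = ratio plate-corrected score three or more library SD toward inhibition, starting fluorescence score within five deviations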;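 also: score derived from kinetic fluorescence span divided by baseline fluorescence per well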
GPR7 antag – GPR7 receptor antagonists, primary screen, cell-based, fluorescence, single concentration. Neuropeptides B/W receptor type 1 (Homo sapiens), P48145. GPR7-expressing cells, fluorescence antagonist assay. inhibition, % at 4.4 µM. 1.1% of 290,000 active; in the data active = inhibition above about 16%, passing the limit was not always enough;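 also: cells stimulated with the agonist NPW; 0% = agonist with vehicle and 100% = vehicle without agonist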
Kir21 inh – inhibitors of mouse Kir2.1 inward-rectifier potassium channel; HEK293-Kir2.1, FluxOR thallium flux fluorescence; active compounds read low; B-score at 10 µM; Inward rectifier potassium channel 2 (Mus musculus), P35561; 0.85% of 310,000 active;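 active = fluorescence ratio B-score at or below minus 3 SD of library scores, with starting-brightness B-score within 2 SD, cut at about -4.2 in these data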;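 also: channel flux triggered by added potassium and thallium sulfate stimulus; B-score of peak minus minimum fluorescence over baseline after thallium stimulus; more negative B-score means stronger Kir2.1 block with less thallium influx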
Target sequence (P35561 whole entry, looked up): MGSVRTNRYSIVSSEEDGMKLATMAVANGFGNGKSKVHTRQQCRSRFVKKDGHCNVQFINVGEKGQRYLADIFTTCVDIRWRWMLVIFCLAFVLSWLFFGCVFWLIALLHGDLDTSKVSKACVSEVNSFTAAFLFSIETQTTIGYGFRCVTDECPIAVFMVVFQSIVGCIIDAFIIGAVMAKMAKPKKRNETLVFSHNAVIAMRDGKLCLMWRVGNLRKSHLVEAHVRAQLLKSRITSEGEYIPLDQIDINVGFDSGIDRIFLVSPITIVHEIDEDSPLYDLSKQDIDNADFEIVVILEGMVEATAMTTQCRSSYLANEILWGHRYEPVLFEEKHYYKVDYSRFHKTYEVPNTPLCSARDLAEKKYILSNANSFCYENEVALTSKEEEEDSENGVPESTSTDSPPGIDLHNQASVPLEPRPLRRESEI
CHT block – inhibitors of human choline transporter CHT | AID 488975, 2010 | CHT-expressing cells, membrane potential dye, choline response; active compounds read low | B-score at 10 µM | 0.86% of 310,000 active;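 active = B-score over 3 SD under the library average, and starting fluorescence ratio not unusually high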;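 also: choline stimulus applied at its EC90 after an EC20 pre-addition; B-score computed on integrated fluorescence ratio after choline addition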
* marks the source's active call; other numbers are inactive results; i = inactive; · = no result given.

SMILES	TMEM16A act	CHT PAM	ANO1 block	GPR7 antag	Kir21 inh	CHT block
C=CCNC(=O)/C(C#N)=C\c1cc(Cl)c(OCC)c(OC)c1	i	i	i	-8.5	-0.5	i
CC(=O)Oc1cccc(N2C(=O)c3ccc(C(=O)O)cc3C2=O)c1	i	i	i	-4.1	0	i
COc1ccc(S(=O)(=O)n2ccc(-c3ccc(OCCN(C)c4ccccn4)cc3)n2)cc1	i	i	i	20.7*	0.34	i
Oc1ccc(Cl)cc1Sc1cc(Cl)ccc1O	-5.57*	·	·	·	·	·
Cc1ccc([N+](=O)[O-])cc1N=Nc1c(-c2ccc([N+](=O)[O-])cc2)[nH]n(C(N)=S)c1=O	-5.44*	·	·	-11.9	1.27	·
COc1ccc(-[n+]2c(C)cc(/C=C3\Sc4ccccc4N3C)cc2C)cc1	i	i	i	30.9*	-14	i
O=C(O)c1cccc(Cn2c(Cl)c(/C=N/Nc3ccccc3)sc2=O)c1	-35*	i	i	1.8	0.35	i
C=CCN(C(=O)c1cccc(C(F)(F)F)c1)C1(C(=O)Nc2ccccc2)CCN(C(C)C)CC1	i	i	i	18.4*	-0.31	i
CCCCC(CC)CN=C(N)NC(N)=NCCCCCCN=C(N)NC(N)=NCC(CC)CCCC (stereo not drawn)	-26*	i	i	·	·	i
COCC1CCCCC1OS(N)(=O)=O (stereo not drawn)	i	i	i	-5.8	0	i
CCOc1cc(O)c(-c2[nH]ncc2-c2nc(C)cs2)cc1CC	i	i	25*	-8.3	0.23	i
C=CCNCCCCOc1ccccc1-c1ccccc1	i	i	i	4.6	-5.72*	i
CCn1c(SCC(=O)N2CCCc3ccccc32)nc2cccnc21	i	i	i	-1.0	-4.87*	i
CC1=NNC(=O)/C1=C\c1cn(-c2ccccc2)nc1-c1ccccc1	i	i	i	55.4*	-0.07	i
CN(NS(=O)(=O)c1ccc(Cl)cc1)c1ncc(C(F)(F)F)cc1Cl	i	i	i	6.4	-6.39*	i
CC12CCC(=O)N1C(C(=O)Nc1nnc(SCc3ccccc3F)s1)CS2 (stereo not drawn)	i	i	i	-2.3	0.5	i
N#CC1=C(N)SC(N)=C(C#N)C1Cc1ccccc1	i	i	i	-1.5	-0.79	i
CCOC(=O)N1CCC(N2C(=O)c3ccccc3C2Nc2ccccc2)CC1 (stereo not drawn)	i	i	i	-3.9	-0.29	i
CCOC(=O)N1CCC(N2C(=O)c3ccccc3C2Nc2c(C)cccc2C)CC1 (stereo not drawn)	i	i	i	15.9*	0.03	i
Cc1cc(N2CCN(S(=O)(=O)c3ccc(Cl)cc3)CC2)c2ccccc2n1	i	i	100*	-4.6	-0.06	i
CCn1c(CNc2cccc(Cl)c2)nnc1SCC(=O)OC1CCCCC1	i	i	i	14.3	-5.14*	i
CC(C)CCNC(=S)Nc1ccc(Br)cc1	i	i	i	-3.2	-0.52	i
CCNC(=O)NC(=O)C(C)OC(=O)c1cccn1C (stereo not drawn)	i	i	i	-4.9	1.28	i
O=C(O)c1cccc(NC(=S)N/N=C/c2ccccc2OCc2ccc(Br)cc2)c1	i	i	25*	-8.4	-1.04	i
Nc1nn(-c2ccccc2)c(N)c1N=Nc1ccc2c(c1)OCO2	i	i	i	23.6*	1.2	i
O=C(C[C@H]1C/C=C\CCC(=O)O[C@@H](c2ccccc2)CNC1=O)NCCO	i	·	·	·	·	·
NS(=O)(=O)c1ccc(CCNC(=O)c2ccc3nccnc3c2)cc1	i	·	·	·	·	·
